Screening data deposited in PubChem BioAssay by several laboratories.
PLK1 inh – inhibitors of human PLK1 kinase; recombinant PLK1 kinase, TR-FRET peptide phosphorylation; inhibition, % at 10 µM; P53350; 97,000 compounds, 0.53% hits; AID 619;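 active = inhibition of 50% or more in the single-concentration screen; inactive = inhibition below 50%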
Target sequence (P53350 whole entry, looked up): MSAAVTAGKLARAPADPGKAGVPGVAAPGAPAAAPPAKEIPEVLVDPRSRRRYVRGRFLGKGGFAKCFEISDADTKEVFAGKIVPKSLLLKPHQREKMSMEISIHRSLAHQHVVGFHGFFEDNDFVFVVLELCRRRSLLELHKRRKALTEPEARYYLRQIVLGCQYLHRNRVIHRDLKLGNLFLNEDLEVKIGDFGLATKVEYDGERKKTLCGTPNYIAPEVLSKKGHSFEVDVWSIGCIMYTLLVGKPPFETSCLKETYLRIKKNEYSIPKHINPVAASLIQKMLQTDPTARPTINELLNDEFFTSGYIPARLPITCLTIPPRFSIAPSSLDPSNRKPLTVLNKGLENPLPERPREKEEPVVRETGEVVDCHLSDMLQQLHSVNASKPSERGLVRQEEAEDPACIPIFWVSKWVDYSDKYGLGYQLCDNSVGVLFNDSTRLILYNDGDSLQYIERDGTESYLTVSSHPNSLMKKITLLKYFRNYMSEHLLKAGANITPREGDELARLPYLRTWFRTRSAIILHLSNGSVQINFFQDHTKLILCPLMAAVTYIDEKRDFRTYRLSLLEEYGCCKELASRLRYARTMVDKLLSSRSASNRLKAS
CYP2C9 inh – human CYP2C9 inhibition | P11712 | CYP2C9 Supersomes, luciferin-H conversion, luminescence | AID 777 | inhibition, % at 5 µM | 96,000 compounds, 20% hits;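 active = blocking of liver enzyme CYP2C9 beyond about 50% at 5 µM, limit read from the data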
CYP2C9 activ – activators of human CYP2C9. 96,000 compounds, 1.4% hits. P11712. activation factor at 5 µM. AID 1024. recombinant CYP2C9, luciferin-H conversion, luminescence; hits give high values; factor 1 = untreated enzyme, 0 = blocked;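 active = activation factor of 2 or more for CYP2C9 at a 5 µM dose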
PLK1 PBD inh – Plk1 (human) PBD binding inhibition | 97,000 compounds, 0.13% hits | P53350 | AID 693 | Plk1 PBD phosphopeptide binding, fluorescence polarization | inhibition, %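 (tested at about 20 µM)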; in the data active = inhibition above about 34%, passing the limit was not always enough
CYP2C19 inh – blocks human cytochrome P450 2C19 | P33261 | CYP2C19 Supersomes, luciferin-H EGE luminescence, 30 min | inhibition, % at 5 µM | 96,000 compounds, 21% hits;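 active = CYP2C19 inhibition above a set limit at 5 µM in the primary screen, cut at about 50% in these data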
CYP2C19 act – activators of human cytochrome P450 2C19 | P33261 | recombinant CYP2C19, luciferin-H EGE luminescence; hits give high values; 0 = fully inhibited enzyme, 1 = untreated enzyme | activation factor at 5 µM | 96,000 tested, under 10 active;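 active = activation factor of at least 2 at 5 µM in the primary screen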
Large screens that a line does not name were inactive. Rows were chosen to be rich in hits. Some 28% of all compounds tested hit in one or more screens of this group.

Cc1cc(NC(=O)c2cc(S(=O)(=O)N3CCCCC3)ccc2C)n(-c2ccccn2)n1	CYP2C9 inh 64.4
O=C(CN(C1CC1)S(=O)(=O)c1ccc(S(=O)(=O)N2CCCCCC2)cc1)Nc1ccccc1	none
COc1ccc(Cc2nnc(-c3ccc(F)cc3)o2)cc1OC	none
Cc1ccc(NC(=O)c2ccc(CSc3nnc(-c4ccncc4)n3C)cc2)cc1	CYP2C9 inh 66
CC(=O)C1=C(C)NC(SCSc2ccccc2)=C(C#N)C1c1cccnc1 (centres undefined)	CYP2C9 inh 65.8, CYP2C19 inh 82.6
CCOc1ccc(C(=O)C2CCN(CC(=O)Nc3ccccc3N3CCOCC3)CC2)cc1	CYP2C9 inh 96, CYP2C19 inh 99
COC(=O)c1cc(OC)c(OC)cc1NC(=S)N1CCC(C(N)=O)CC1	none
NS(=O)(=O)c1ccc(CCNc2nc(CN3CCOCC3)nc3sc4c(c23)CCC4)cc1	none
COc1ccc(N2CCN(C(CNS(=O)(=O)c3cccs3)c3cccnc3)CC2)cc1 (centres undefined)	CYP2C9 inh 55.8, CYP2C19 inh 69.4
CC(=O)Nc1ccc(S(=O)(=O)N(C)CC(=O)NC2=NCCS2)cc1	none
Cc1cc(-c2[nH]nc3c2C(c2cccc(O)c2)C(C#N)=C(N)O3)c(C)s1 (centres undefined)	CYP2C9 inh 51.0, CYP2C19 inh 87.7
c1ccc2c(c1)CC1(CCCC1)n1nnnc1-2	none
CCOC(=O)c1cnc(SCC(=O)c2ccc(Cl)cc2)nc1N	none
CC1=CC(c2ccc(Cl)cc2)n2nc(NS(=O)(=O)c3ccc(C)cc3)nc2N1 (centres undefined)	CYP2C9 inh 70
CCOC(=O)C1CCN(CCC(=O)Nc2cccc(Cl)c2)CC1	CYP2C9 inh 75, CYP2C19 inh 52
CCCOC(=O)/C(C(N)=NCc1ccccc1)=C(\O)OCCC	none
O=C(c1ccccc1)N1CCN(C2CCCCC2)CC1	none (no result: CYP2C9 inh, CYP2C9 activ, CYP2C19 inh, CYP2C19 act)
CCCCNc1c2c3c(cccc3n(C)c1=O)C(=O)c1ccccc1-2	none (no result: CYP2C9 inh, CYP2C9 activ, CYP2C19 inh, CYP2C19 act)
COC(=O)c1[nH]c2ccc(C)cc2c1NC(=O)CCN1CCN(C2CCCCC2)CC1	none
Cc1ccccc1NC(=O)c1sc(Cl)nc1-c1ccccc1	CYP2C19 inh 61
COc1ccc(-n2c(=O)c3ccccc3n(CC(=O)NC3CCCC3)c2=O)cc1	none
Cc1ccc(SC(C)C(=O)Nc2cccc(N(C)S(C)(=O)=O)c2)cc1 (centres undefined)	CYP2C9 inh 83, CYP2C19 inh 61
Cc1cc(C)cc(N2C(=O)CC(N(C(=O)c3ccco3)c3cc(C)cc(C)c3)C2=O)c1 (centres undefined)	CYP2C9 inh 62
Cc1ccc(-c2cc(C(F)F)n3ncc(C(=O)Nc4c(C)nn(Cc5ccccc5Cl)c4C)c3n2)cc1	CYP2C9 inh 89
Cc1oc(-c2ccccc2)nc1CS(=O)CC(=O)N1CCc2ccccc2C1 (centres undefined)	PLK1 inh 66, CYP2C9 inh 68, CYP2C19 inh 61
CCCCOC(=O)CSc1nnc(-c2cc(OC)c(OC)c(OC)c2)o1	none
Cc1ccc(S(=O)(=O)Cn2nnnc2CN2CCOCC2)cc1	none
CC(C)CCNC(=O)CCCOc1ccccc1	CYP2C19 inh 54
Cc1nnc2ccc(N3CCN(c4ccccn4)CC3)nn12	none
O=C(O)c1cc(S(=O)(=O)O)ccc1O	none
Cn1c(CSc2ccccc2)c(C#N)c2ccccc21	CYP2C19 inh 75.2
CCc1nc(NCc2cccnc2)c2oc3ccccc3c2n1	CYP2C9 inh 58.3, CYP2C19 inh 92.5
CCC(C)NC(=O)CN(c1ccc(OC)cc1)S(=O)(=O)c1ccc(NC(C)=O)cc1 (centres undefined)	CYP2C9 inh 56.7 (no result: PLK1 inh, PLK1 PBD inh)
O=C(CSc1nnc(CNc2ccc(F)cc2)n1Cc1ccco1)NC1CC1	none
Cn1c(=O)cc(OCCCC(=O)N2CCN(c3ccccc3)CC2)c2ccccc21	CYP2C9 inh 61, CYP2C19 inh 80
CC1CCN(S(=O)(=O)c2ccc(S(=O)(=O)N3CCN4CCCC4C3)cc2)CC1 (centres undefined)	none (no result: PLK1 inh, PLK1 PBD inh)
Cc1cccc(OCC(=O)N2CCC(N3CCOCC3)CC2)c1	none
NCCCCCc1nnc(SC/C=C/c2ccccc2)o1	none
CC(=O)c1cc(C#N)c(SCc2ccc(F)cc2)nc1C	none
Clc1ccc(OCc2nn3c(-c4ccccc4)nnc3s2)c(Cl)c1	none
O=C1CC(c2ccccc2)Cc2nc(N3CCc4ccccc43)ncc21 (centres undefined)	none (no result: CYP2C9 inh, CYP2C9 activ, CYP2C19 inh, CYP2C19 act)
CCCCn1c(CCC(=O)O)nc2c1c(=O)[nH]c(=O)n2CCC	none
CCSc1sccc1C1C(C#N)=C(N)N(c2cccnc2)C2=C1C(=O)CC(C)(C)C2 (centres undefined)	CYP2C9 inh 60, CYP2C19 inh 74 (no result: PLK1 inh, PLK1 PBD inh)
CC1=CC(C)(C)N2C(=O)C3(C(C#N)=C(N)Oc4cc(O)ccc43)c3c(C)c(C)cc1c32 (centres undefined)	CYP2C9 inh 94, CYP2C19 inh 89
COc1ccc(S(=O)(=O)NCCSC(C)(C)C)cc1	CYP2C19 inh 96
Cc1oc2cc3oc(=O)c4c(c3cc2c1C)CCC4	CYP2C19 inh 63
Cc1cccc(Cn2c(=O)c3c(nc4n3CCCN4Cc3ccccc3)n(C)c2=O)c1	none
CCOc1ccc(NS(=O)(=O)c2ccc(OCC)c3ncccc23)cc1	CYP2C9 inh 67.7
CCOc1nc(-c2ccc(Cl)cc2Cl)ccc1C#N	none
O=C1c2ccccc2S(=O)(=O)N1Cc1nc2ccccc2s1	CYP2C19 inh 85.6
COC(=O)c1cc(NC(=O)C2COc3ccccc3O2)ccc1Cl (centres undefined)	CYP2C9 inh 72, CYP2C19 inh 95
O=C(CN1C(=O)c2ccccc2S1(=O)=O)NCc1cccnc1	none
COc1ccc(Cn2c(C)c(C)c(C#N)c2NC(=O)Nc2ccc(Cl)cc2)cc1	none
CCOCCOC(=O)C1=C(C)N(C)C(=O)NC1c1ccccc1Cl (centres undefined)	CYP2C19 inh 54 (no result: PLK1 inh, PLK1 PBD inh)
CCOC(=O)C1CCCN(c2nnnn2-c2ccccc2)C1 (centres undefined)	CYP2C19 inh 81 (no result: PLK1 inh, PLK1 PBD inh)
COCc1nnc(SCC(=O)NC(C)c2ccccc2)n1-c1ccccc1 (centres undefined)	CYP2C9 inh 55, CYP2C19 inh 59
CCOC(=O)CC(=O)CSc1nc2c(c(C)c1C#N)CCC2	none
COc1nc(OCCNC(=O)Nc2ccccc2)nc(N(C)C)n1	CYP2C19 inh 70.9
CC(/C=N/NC(=O)c1cc(-c2ccc(Cl)cc2)nc2ccccc12)=C\c1ccco1	CYP2C9 inh 89
COC(=O)c1c(N)n(-c2cc(OC)cc(OC)c2)c2nc3ccccc3nc12	none (no result: CYP2C9 inh, CYP2C9 activ, CYP2C19 inh, CYP2C19 act)
COc1ccc(N2CCN(C(=O)c3ccc(N4C(=O)NC5CC4(C)Oc4ccccc45)cc3)CC2)cc1 (centres undefined)	none
OCCN(Cc1ccccc1)Cc1ccc(Cl)cc1Cl	CYP2C9 inh 57, CYP2C19 inh 95
CCCCn1c(=O)[nH]c(=O)c2c1nc(COC(=O)c1c(C)noc1C)n2CCC	CYP2C9 inh 97, CYP2C19 inh 68
Cc1ccc(C(=O)N2CCSCC2)cc1	none
COCCNc1ncnc2c1cnn2Cc1ccc(Cl)cc1	CYP2C19 inh 81.6
CN(Cc1ccccc1)C(=O)c1cccc(N2C(=O)NC3CC2(C)Oc2ccccc23)c1 (centres undefined)	none
